The list is not random: actives were taken first. Their share in the collection is about 2.1%.
Abeta rescue: compounds reversing amyloid beta toxicity in yeast; Potency, µM (doses to about 46.1 µM), hits mostly activators; AID 1347071; 410,000 compounds, 0.063% hits; yeast expressing A-beta42, growth rescue, OD600, 48 h; response scale: 0% DMSO, 100% iron-clioquinol control; note: nearly all actives have a fitted effect of over 55% in size
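Yeast growth medium received pinned compounds, then yeast cells expressing toxic A-beta were added; plates incubated at 30 C for 48 hr. Growth read as absorbance at 600 nm, normalized to DMSO and equimolar FeCl3 plus clioquinol controls.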
PTAP TSG101 blk: blocks PTAP/TSG101 interaction to inhibit HIV-1 budding; Potency, µM (doses to about 115 µM), for inactives: top-dose activity change, negative = inhibition, most hits filed as inhibitors; Fluorescence polarization, FITC-PTAP peptide / Tsg101 binding; Q99816; 340,000 tested, under 10 active; active = well fitted inhibition curve with a large enough effect in the main read-out, with a control signal flat, not every such curve was filed as active; inconclusive = small, poorly fitted or top-dose-only effect, or effect the other way, or a change in a side signal; inactive = no such curve, though single readings can be large or run the other way; note: % of control where 0% means no effect
Target sequence (Q99816 whole entry, looked up): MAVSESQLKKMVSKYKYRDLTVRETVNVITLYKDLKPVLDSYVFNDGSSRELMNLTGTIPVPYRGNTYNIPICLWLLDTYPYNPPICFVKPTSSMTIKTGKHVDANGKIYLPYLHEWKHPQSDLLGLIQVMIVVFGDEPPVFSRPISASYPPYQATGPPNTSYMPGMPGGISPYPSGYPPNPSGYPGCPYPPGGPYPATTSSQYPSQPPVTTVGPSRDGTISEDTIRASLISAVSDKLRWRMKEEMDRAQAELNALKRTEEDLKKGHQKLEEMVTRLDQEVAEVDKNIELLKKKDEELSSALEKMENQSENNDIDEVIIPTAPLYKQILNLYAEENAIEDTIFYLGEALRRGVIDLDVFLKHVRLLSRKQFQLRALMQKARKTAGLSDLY
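Steps: Tsg101 binding domain dispensed (10 uM final), compounds pinned in DMSO, FITC-labeled PTAP-motif peptide added (50 nM final); after 20 min binding at room temperature, polarization measured.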
aSyn rescue: alpha-synuclein toxicity inhibition in yeast. Yeast expressing alpha-synuclein, growth rescue, BacTiter-Glo, 24 h. Potency, µM (top dose mostly 46.1 µM), without a hit: top-dose growth rescue (activation), usual class: activators. 370,000 compounds, 0.14% hits; note: % of control where 0% means no effect; nearly all actives have a fitted effect of over 65% in size
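Screening used galactose-induced yeast with toxic alpha-synuclein levels, exposed to compound for 24 hr at 30 deg C. Cell growth, read with BacTiter-Glo luminescence, gave the measured signal.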
TDP-43 yeast inh: TDP-43 toxicity inhibition in yeast; TDP-43 expressing yeast growth rescue, BacTiter-Glo, 24 h; AID 652104; 410,000 compounds, 1.8% hits; Potency, µM (highest dose often 46.1 µM), inactives show at the highest dose growth rescue (activation), most hits filed as activators; note: % of control where 0% means no effect; nearly all actives have a fitted effect of over 50% in size
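In this qHTS, compounds that restore growth of yeast expressing TDP-43 appear as activators. Cells (OD600=0.02, galactose medium, raffinose-pregrown) are incubated with compound 24 hr at 30 deg C and growth is quantified by BacTiter-Glo.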
FUS suppressor: rescues growth of FUS-expressing yeast; S. cerevisiae FUS-expressing, growth rescue, OD600, 24 h; Potency, µM (doses to about 76.6 µM), usual class: activators; 390,000 compounds, 0.24% hits;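 note: plate controls were DMSO vehicle for no effect and reference control for full effect; nearly all actives have a fitted effect of over 55% in size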
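Toxicity suppression screen in FUS-yeast. Cells induced with 2% galactose, starting OD 0.005, treated 24hr at 30C with compounds at multiple final concentrations; growth by OD600.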
The depositor's hits bear a star; i = inactive; u = inconclusive; x = no result shown; [ ] = dose if it differs, or a comment. Unless noted, calls come from the whole dose curve; as a rule, active = well fitted curve in the direction sought with a large enough effect; inconclusive = small, poorly fitted or top-dose-only effect, or another doubt; inactive = no such curve, though single readings can be large; an effect the other way counts as inactive or inconclusive. Potency is the fitted concentration of half-maximal effect.

SMILES	Abeta rescue	PTAP TSG101 blk	aSyn rescue	TDP-43 yeast inh	FUS suppressor
CCN1CCN(C(=O)C2CCCN(S(=O)(=O)c3cc(Cl)ccc3Cl)C2)CC1 (centres undefined)	i	x	-1%	8%	x
Cc1cccc(C(=O)NC(=S)NCc2ccccc2)c1	u	-2%	0%	u	i
Cc1cc(C)c2sc(N3CCN(C(=O)C4CC4)CC3)nc2c1	i	x	x	13µM*	i
CCc1ccc(C2=CC(c3cccc(OC)c3OC)n3c(nc4ccccc43)N2)cc1 (centres undefined)	i	x	x	1%	i
O=C(c1ccc2ncsc2c1)N1CCN(c2ccccc2Cl)CC1	i	-4%	-1%	10µM*	i
Cn1c(/C(C#N)=N/O)nc2ccccc21	i	-1%	-1%	13%	i
O=C1CC(N2CCN(c3ccccc3Cl)CC2)C(=O)N1c1cccc(F)c1 (centres undefined)	i	-2%	0%	13µM*	i
COc1ccccc1NC(=O)CSc1ccc(-c2ccccn2)nn1	u	0%	10%	22µM*	i
COc1ccc(CC(=O)O/N=C(\N)Cc2ccc(OC)cc2)cc1	i	-1%	-8%	11µM*	i
Cc1cc(F)ccc1S(=O)(=O)Nc1ncnc2sc3c(c12)CCC3	i	1%	9%	20µM*	i
COc1ccc(-c2nc3sc(CCNC(=O)c4ccc(Br)o4)c(C)n3n2)cc1	i	x	x	11µM*	u
CC(=O)c1cccc(NC(=O)C2C3C=CC(C4CC34)C2C(=O)O)c1 (centres undefined)	u	-10%	1%	22µM*	i
CCn1nccc1C(=O)Nc1cc(Cl)cc(Cl)c1	i	-2%	2%	20µM*	i
NNc1nc(-c2ccccc2)nc(-c2ccccc2)c1Br	i	-8%	-3%	22µM*	i
CN1CCN(C(=O)c2cnn(-c3ccc(F)cc3F)c2C2CCN(C(=O)OC(C)(C)C)CC2)CC1	i	x	x	-4%	i
COc1ccc(-c2nc3n(c(=O)c2C#N)CCCS3)cc1	u	-14%	5%	16µM*	i
N#Cc1ccccc1CSc1nnc(-c2ccncc2)o1	i	-7%	-13%	22%	u
COc1cccc(-c2nc(-c3cccc(C)c3)nc3cc(Cl)ccc23)c1	i	x	-10%	6%	i
CC(=O)Nc1ccc(-c2nnc3n(Cc4ccc(C)cc4)c(=O)c4ccccc4n23)cc1	i	x	x	6%	i
N#Cc1ccc(C(=O)NCc2ccc3c(c2)CCN3C(=O)c2ccc(F)cc2)cc1	i	x	x	u	i
COc1ccc(N=Cc2nc(-c3ccco3)oc2O)cc1	i	0%	-7%	7.1µM*	i
COc1cc(/C=C/C(=O)c2ccc(C)c([N+](=O)[O-])c2)cc(OC)c1O	i	-2%	-9%	2%	x
COc1cccc(N2CCN(C(=O)CN3C(=O)COc4ccc(S(=O)(=O)N5CCC(C)CC5)cc43)CC2)c1	i	x	8%	19%	i
Cc1ccc(Cn2c(C)c3cnn(CC(=O)N4CCN(c5ccc(F)cc5)CC4)c(=O)c3c2C)cc1	i	x	x	16µM*	u
CCOC(=O)C1=C(C)NC(C)=C(C(=O)OC)C1c1cccc([N+](=O)[O-])c1 (centres undefined)	i	-2%	20%	35µM*	i
SMILES	Abeta rescue	PTAP TSG101 blk	aSyn rescue	TDP-43 yeast inh	FUS suppressor
CCc1cc(C(=O)Nc2ccc(C)cc2Br)cs1	i	-4%	-1%	13µM*	i
Cc1ccc(C)c(NC(=O)CC2NCCNC2=O)c1 (centres undefined)	i	x	x	9%	i
Cc1ccc(C(=O)NCc2ccc(Cl)c(Cl)c2)o1	i	-3%	-9%	u	i
CC(=O)C(Sc1ncnc2sc3c(c12)CCCC3)C(C)=O	u	-5%	u	18µM*	i
Cn1cc(-c2ccc3c(c2)OCO3)c2ccccc21	i	x	2%	25µM*	i
CCOC(=O)N/N=C1\CCc2ccccc21	i	-7%	-7%	-4%	i

Screening data deposited in PubChem BioAssay by National Center for Advancing Translational Sciences (NCATS).
